# Experimental data as given in PubChem BioAssay.
# “And” between values parts separate entries of the source, which are not always exact repeats. Identical values can stand only once. The source made the active and inactive calls. Unless noted, how the calls were made is not given here.
# What was measured:
# [1] = HepG2 liver cancer cell viability effects, profiling panel, resazurin fluorescence, 24 h, PK04 Diversity Set (AID 1172); details: higher = more signal; further: test concentration not given here
# [2] = basal S. cerevisiae growth modulation, no modifier, primary screen, OD600, strain BY4716, 24 h, basal condition (AID 1173); details: OD600, 24 h, higher = more signal, called active from +8 up or from −8 down
# [3] = MM1S myeloma cell viability, profiling panel, resazurin fluorescence, basal, 24 h, PK04 Diversity Set (AID 1174); details: higher = more signal, called active from +8 up or from −8 down;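 further: MM1S multiple myeloma cell line; test concentration not given here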
# [4] = molecular target: Dihydroorotate dehydrogenase (quinone), mitochondrial (Plasmodium falciparum (isolate 3D7)) (UniProt Q08210); assay: PfDHODH enzyme inhibitors, primary screen, biochemical, C-terminal His tag, absorbance 600 nm (AID 1175); details: DCIP absorbance 600 nm, higher = more signal, called active from +8 up or from −8 down;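 further: recombinant parasite enzyme with a five histidine tag at its C terminus; test concentration not given here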
# [5] = P. aeruginosa biofilm formation inhibitors, primary screen, strain PAO1, LB-PBS medium, absorbance 600 nm (AID 1176); further: test concentration not given here; details: P. aeruginosa PAO1 growth/biofilm, A600, 12 h; higher = more signal
# [6] = S. cerevisiae RM11-1a growth modifiers, primary screen, strain RM11-1a, OD600, basal, 24 h (AID 1177); details: OD600, 24 h, higher = more signal, called active from +8 up or from −8 down;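 further: cultures grown under basal conditions with no added stressor; test concentration not given here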
# [7] = E. coli acrAB mutant growth effects, primary screen, E. coli filamentation inducers, strain DRC39, OD650, 24 h (AID 1178); details: higher = more signal, called active from +8 up or from −8 down;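 further: growth measured as culture turbidity by optical density at 650 nm; test concentration not given here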
# [8] = E. coli acrAB mutant growth effects, primary screen, E. coli filamentation inducers, strain DRC39, OD650, 48 h (AID 1179);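 further: screen aims at cell division blockers that make cells filament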; details: E. coli DRC39 delta-acrAB growth, higher = more signal, called active from +8 up or from −8 down
# [9] = RPMI8226 myeloma cell viability, profiling panel, resazurin fluorescence, basal, 24 h, PK04 Diversity Set (AID 1180); details: higher = more signal;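 further: RPMI8826 multiple myeloma cell line at 5000 cells per well; test concentration not given here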
# [10] = molecular target: E3 ubiquitin-protein ligase XIAP (Homo sapiens) (UniProt P98170); assay: XIAP binders, primary screen, biophysical, small-molecule microarray, fluorescence 635 nm (AID 1181); details: small-molecule microarray binding, higher = more signal;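 further: score merges 667 nm emission and signal to noise over triplicate slides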
# Sequence of E3 ubiquitin-protein ligase XIAP (Homo sapiens) (P98170 whole entry, looked up): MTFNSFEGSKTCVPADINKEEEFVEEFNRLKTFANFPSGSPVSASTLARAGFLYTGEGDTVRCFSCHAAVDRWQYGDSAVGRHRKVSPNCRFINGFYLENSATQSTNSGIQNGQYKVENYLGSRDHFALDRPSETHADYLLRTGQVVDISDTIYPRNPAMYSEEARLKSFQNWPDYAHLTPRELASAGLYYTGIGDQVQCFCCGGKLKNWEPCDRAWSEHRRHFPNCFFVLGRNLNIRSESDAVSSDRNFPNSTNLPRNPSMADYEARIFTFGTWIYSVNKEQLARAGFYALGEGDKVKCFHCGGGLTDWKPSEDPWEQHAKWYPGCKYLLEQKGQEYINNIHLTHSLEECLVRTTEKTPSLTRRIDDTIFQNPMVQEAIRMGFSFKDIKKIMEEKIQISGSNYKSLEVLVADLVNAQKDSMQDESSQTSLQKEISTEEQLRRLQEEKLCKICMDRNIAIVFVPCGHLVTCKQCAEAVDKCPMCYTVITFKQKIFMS
# Sequence of Dihydroorotate dehydrogenase (quinone), mitochondrial (Plasmodium falciparum (isolate 3D7)) (Q08210 whole entry, looked up): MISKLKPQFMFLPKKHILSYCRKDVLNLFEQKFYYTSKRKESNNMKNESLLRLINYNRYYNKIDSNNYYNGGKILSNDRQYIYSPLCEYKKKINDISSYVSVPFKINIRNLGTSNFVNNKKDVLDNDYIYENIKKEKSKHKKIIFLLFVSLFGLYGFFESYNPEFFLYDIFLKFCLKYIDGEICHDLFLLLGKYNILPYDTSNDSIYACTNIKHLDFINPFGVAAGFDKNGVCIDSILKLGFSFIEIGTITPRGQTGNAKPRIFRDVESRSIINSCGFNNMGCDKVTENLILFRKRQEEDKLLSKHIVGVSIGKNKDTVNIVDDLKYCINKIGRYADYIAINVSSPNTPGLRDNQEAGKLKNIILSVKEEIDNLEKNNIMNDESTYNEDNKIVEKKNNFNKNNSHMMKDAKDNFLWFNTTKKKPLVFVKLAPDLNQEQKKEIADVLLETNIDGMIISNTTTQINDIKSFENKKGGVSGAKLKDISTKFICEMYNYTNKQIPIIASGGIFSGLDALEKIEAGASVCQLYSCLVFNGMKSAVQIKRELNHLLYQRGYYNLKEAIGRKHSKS
SMILES,z-score [1],z-score [2],z-score [3],composite z-score [4],z-score [5],z-score [6],z-score [7],z-score [8],z-score [9],composite z-score [10]
COC(=O)[C@@]1(Cc2ccccc2)[C@H]2c3cc(C(=O)N(C)C)n(C[C@H](O)CO)c3C[C@H]2CN1C(=O)c1ccccc1,-0.777 and -0.734,0.168 (inactive) and 1.78 (inactive),-0.939 (inactive) and -0.957 (inactive),-0.402 (inactive) and 0.547 (inactive),1.32 (inactive) and 0.15 (inactive),1.03 (inactive) and -0.204 (inactive),0.146 (inactive) and -0.785 (inactive),-0.121 (inactive) and -0.352 (inactive),-0.205 and -0.62,0.333 and 0.107
C=CC[C@H](O)c1ccc(OCCO)cc1,0.116 and -0.551,-1.47 (inactive) and -1.79 (inactive),-0.567 (inactive) and -0.911 (inactive),-0.364 (inactive) and -0.704 (inactive),0.225 (inactive) and -0.0818 (inactive),-0.0329 (inactive) and -0.774 (inactive),0.375 (inactive) and -0.241 (inactive),0.333 (inactive) and -0.405 (inactive),-0.535 and 0.0681,0.0697 and -0.152
C=CCN(C(=O)C1N(c2ccc(CCO)cc2)C(=O)C2C(C(=O)O)C3C=CC21O3)c1ccc(OC)cc1 (stereo not given),-1.89 and 0.336,-0.311 (inactive) and -0.641 (inactive),-1.58 (inactive) and 0.522 (inactive),0.51 (inactive) and -0.392 (inactive),-0.606 (inactive) and 0.428 (inactive),0.671 (inactive) and -0.529 (inactive),-0.782 (inactive) and 0.15 (inactive),-0.949 (inactive) and -0.249 (inactive),-0.641 and -0.0655,0.0808 and -0.0054
CC(CO)N1C(=O)[C@@H]2C3C(=O)OCCC=C[C@H]3OC23C=CCN(CCN2CCOCC2)C(=O)[C@@H]13 (stereo not given in full),-0.437 and 0.303,0.401 (inactive) and 0.191 (inactive),-1.45 (inactive) and -0.517 (inactive),-1.07 (inactive) and -2.08 (inactive),0.0405 (inactive) and 0.0809 (inactive),0.819 (inactive) and -0.631 (inactive),-0.831 (inactive) and -0.259 (inactive),-0.839 (inactive) and -0.358 (inactive),-1.03 and -0.76,0.16 and 0.219
C=CCN(C(=O)C(c1cccs1)N(C(=O)/C=C\C(=O)O)c1c(Cl)cccc1CO)C(C)(C)C (stereo not given),-0.842 and -0.839,0.0318 (inactive) and -0.393 (inactive),-0.525 (inactive) and -0.895 (inactive),-1.77 (inactive) and -0.93 (inactive),-0.304 (inactive) and -0.677 (inactive),-0.107 (inactive) and -0.495 (inactive),-0.514 (inactive) and -0.291 (inactive),-0.372 (inactive) and -0.102 (inactive),-0.554 and -1.29,-0.191 and 0.1
CC(C)=CCCC(C)=CCON=C1C[C@@H](O)[C@@H](O)[C@@H]2[C@@H]3C(=O)N([C@@H](C)c4ccccc4)C(=O)[C@@H]3CC[C@H]12,-1.03,-3.41 (inactive),-0.339 (inactive),-1.48 (inactive),0.365 (inactive),-2.18 (inactive),-1 (inactive),-0.666 (inactive),-0.637,0.104
CCOC(=O)[C@H](Cc1ccccc1)NC(=O)CCC1CC(OC(=O)NCc2cccc3ccccc23)CC2(CCCC(COC(=O)NCCCN3CCCC3=O)O2)O1 (stereo not given in full),0.968,-1.78 (inactive),1.07 (inactive),-1.19 (inactive),0.639 (inactive),-0.697 (inactive),-0.35 (inactive),-0.209 (inactive),1.75,-0.336
O=C1[C@H]2[C@H]3[C@H](O)[C@H](O)CC(=NOCc4ccccc4)[C@H]3CC[C@H]2C(=O)N1Cc1ccccc1,0.447,-2.68 (inactive),1.58 (inactive),-2.59 (inactive),0.106 (inactive),-2.13 (inactive),0.323 (inactive),-0.777 (inactive),0.719,-0.13
C[N+](C)(C)CCCCCCNC(=O)[C@H]1C[C@H]2C(=O)N[C@@H](CCCC[N+](C)(C)C)C(=O)N2[C@H]1c1cccc(OCCO)c1,-0.402 and -0.0872,-0.255 (inactive) and 0.763 (inactive),0.737 (inactive) and -0.541 (inactive),-2.69 (inactive) and -1.29 (inactive),-0.366 (inactive) and 0.146 (inactive),0.297 (inactive) and 1.2 (inactive),1.04 (inactive) and -0.0715 (inactive),1.47 (inactive) and -0.451 (inactive),0.455 and -1.29,-0.0553 and -0.0559
COc1ccc(COC(=O)NN=C2C[C@@H](O)[C@@H](O)[C@@H]3[C@@H]4C(=O)N(C(C)(C)C)C(=O)[C@@H]4CC[C@H]23)cc1,-0.947,-1.8 (inactive),-0.18 (inactive),-1.31 (inactive),0.541 (inactive),-1.94 (inactive),-0.21 (inactive),0.0442 (inactive),-0.571,-0.0845
COC(=O)C1=C(C)N(Cc2ccccc2)C2=C(C(=O)c3ccccc3)[C@H](c3ccccc3)[C@@](O)(C(=O)OC)C(=O)N2[C@@H]1c1ccccc1,0.291 and 0.302,-1.07 (inactive) and -0.683 (inactive),-1.34 (inactive) and -0.716 (inactive),0.382 (inactive) and -0.214 (inactive),0.875 (inactive) and -0.0538 (inactive),1.27 (inactive) and 0.504 (inactive),1.17 (inactive) and 0.312 (inactive),0.592 (inactive) and 0.607 (inactive),-0.56 and -0.7,0.0399 and -0.0118
C=CCN(C(=O)C1N(CCCCCCO)C(=O)C2C(C(=O)O)C3C=CC21O3)C(C)(C)C (stereo not given),-1.01 and -0.273,0.158 (inactive) and 0.0807 (inactive),-0.184 (inactive) and -0.49 (inactive),-0.708 (inactive) and -0.59 (inactive),-0.401 (inactive) and -0.484 (inactive),-0.37 (inactive) and -1.03 (inactive),-0.739 (inactive) and -0.371 (inactive),-0.467 (inactive) and -0.281 (inactive),-0.106 and -0.445,-0.227 and -0.231
C=C[C@@H](OC)[C@H](O)c1ccc(OCCO)cc1,0.242 and 0.884,-5.46 (inactive) and -6.32 (inactive),-0.154 (inactive) and 0.883 (inactive),0.358 (inactive) and -0.456 (inactive),0.519 (inactive) and 1.64 (inactive),0.526 (inactive) and -2.73 (inactive),0.0235 (inactive) and 1.08 (inactive),0.121 (inactive) and 1.48 (inactive),-0.121 and 1.36,-0.19 and -0.102
COC(=O)C1=C(C)N(Cc2ccccc2)[C@]23O[C@](C(=O)OC)(C(=O)N2[C@@H]1c1ccccc1)[C@H]1C(=O)N(c2ccccc2)C(=O)[C@H]13,0.652 and 1.12,-1.07 (inactive) and -1.3 (inactive),0.965 (inactive) and -0.165 (inactive),-0.047 (inactive) and -0.335 (inactive),-0.2 (inactive),-0.215 (inactive) and 0.133 (inactive),-0.308 (inactive) and 0.166 (inactive),-0.306 (inactive) and 0.155 (inactive),0.709 and 0.102,-0.0346 and -0.316
CC(CO)N1C(=O)[C@@H]2C3C(=O)OCCC=C[C@H]3OC23C=CCN(c2ccc4ccccc4c2)C(=O)[C@@H]13 (stereo not given in full),-0.406 and 0.0336,0.425 (inactive) and -0.0343 (inactive),-0.832 (inactive) and -0.602 (inactive),-5.1 (inactive) and -0.281 (inactive),-0.0837 (inactive) and -0.649 (inactive),1.44 (inactive) and -0.636 (inactive),-0.881 (inactive) and -0.593 (inactive),-0.987 (inactive) and -0.714 (inactive),-0.406 and -0.233,0.172 and 0.232
COC(=O)C1=C(C)N(Cc2ccccc2)[C@]23O[C@](C(=O)OC)(C(=O)N2[C@@H]1c1ccccc1)[C@H]1C(=O)N(C)C(=O)[C@H]13,0.101 and 1.13,-0.974 (inactive) and -1.6 (inactive),0.856 (inactive) and 0.302 (inactive),0.207 (inactive) and 0.467 (inactive),-1.59 (inactive),1.09 (inactive) and -0.535 (inactive),-0.34 (inactive) and 0.732 (inactive),0.207 (inactive) and 0.764 (inactive),0.389 and -0.0962,0.072 and 2.05
